TDP1 block: inhibitors of human tyrosyl-DNA phosphodiesterase TDP1. Potency, µM (doses to about 130 µM), for the others: top-dose activity change, negative = inhibition, usual class: inhibitors. recombinant TDP1, AlphaScreen DNA substrate cleavage. Q9NUW8. actives 0.28% (n = 350,000); note: % is set by controls: 0 for no effect and ±100 for the full control effect; nearly all actives have a fitted effect of over 40% in size
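Here, a 5' biotin and 3' phosphotyrosine-FITC DNA oligonucleotide reports Tdp1 activity: intact substrate bridges AlphaScreen beads, while cleavage leaves a 3' phosphate and drops signal. All incubations at room temperature.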
BAZ2B block: inhibitors of human BAZ2B bromodomain; Q9UIF8; AID 504333; actives 4.4% (n = 360,000); Potency, µM (series often up to 114 µM), for inactives: at the top dose activity change, negative = inhibition, hits mostly inhibitors; AlphaScreen BAZ2B-H3K14Ac peptide displacement; note: % is set by controls: 0 for no effect and ±100 for the full control effect; nearly all actives have a fitted effect of over 60% in size
Target sequence (Q9UIF8 whole entry, looked up): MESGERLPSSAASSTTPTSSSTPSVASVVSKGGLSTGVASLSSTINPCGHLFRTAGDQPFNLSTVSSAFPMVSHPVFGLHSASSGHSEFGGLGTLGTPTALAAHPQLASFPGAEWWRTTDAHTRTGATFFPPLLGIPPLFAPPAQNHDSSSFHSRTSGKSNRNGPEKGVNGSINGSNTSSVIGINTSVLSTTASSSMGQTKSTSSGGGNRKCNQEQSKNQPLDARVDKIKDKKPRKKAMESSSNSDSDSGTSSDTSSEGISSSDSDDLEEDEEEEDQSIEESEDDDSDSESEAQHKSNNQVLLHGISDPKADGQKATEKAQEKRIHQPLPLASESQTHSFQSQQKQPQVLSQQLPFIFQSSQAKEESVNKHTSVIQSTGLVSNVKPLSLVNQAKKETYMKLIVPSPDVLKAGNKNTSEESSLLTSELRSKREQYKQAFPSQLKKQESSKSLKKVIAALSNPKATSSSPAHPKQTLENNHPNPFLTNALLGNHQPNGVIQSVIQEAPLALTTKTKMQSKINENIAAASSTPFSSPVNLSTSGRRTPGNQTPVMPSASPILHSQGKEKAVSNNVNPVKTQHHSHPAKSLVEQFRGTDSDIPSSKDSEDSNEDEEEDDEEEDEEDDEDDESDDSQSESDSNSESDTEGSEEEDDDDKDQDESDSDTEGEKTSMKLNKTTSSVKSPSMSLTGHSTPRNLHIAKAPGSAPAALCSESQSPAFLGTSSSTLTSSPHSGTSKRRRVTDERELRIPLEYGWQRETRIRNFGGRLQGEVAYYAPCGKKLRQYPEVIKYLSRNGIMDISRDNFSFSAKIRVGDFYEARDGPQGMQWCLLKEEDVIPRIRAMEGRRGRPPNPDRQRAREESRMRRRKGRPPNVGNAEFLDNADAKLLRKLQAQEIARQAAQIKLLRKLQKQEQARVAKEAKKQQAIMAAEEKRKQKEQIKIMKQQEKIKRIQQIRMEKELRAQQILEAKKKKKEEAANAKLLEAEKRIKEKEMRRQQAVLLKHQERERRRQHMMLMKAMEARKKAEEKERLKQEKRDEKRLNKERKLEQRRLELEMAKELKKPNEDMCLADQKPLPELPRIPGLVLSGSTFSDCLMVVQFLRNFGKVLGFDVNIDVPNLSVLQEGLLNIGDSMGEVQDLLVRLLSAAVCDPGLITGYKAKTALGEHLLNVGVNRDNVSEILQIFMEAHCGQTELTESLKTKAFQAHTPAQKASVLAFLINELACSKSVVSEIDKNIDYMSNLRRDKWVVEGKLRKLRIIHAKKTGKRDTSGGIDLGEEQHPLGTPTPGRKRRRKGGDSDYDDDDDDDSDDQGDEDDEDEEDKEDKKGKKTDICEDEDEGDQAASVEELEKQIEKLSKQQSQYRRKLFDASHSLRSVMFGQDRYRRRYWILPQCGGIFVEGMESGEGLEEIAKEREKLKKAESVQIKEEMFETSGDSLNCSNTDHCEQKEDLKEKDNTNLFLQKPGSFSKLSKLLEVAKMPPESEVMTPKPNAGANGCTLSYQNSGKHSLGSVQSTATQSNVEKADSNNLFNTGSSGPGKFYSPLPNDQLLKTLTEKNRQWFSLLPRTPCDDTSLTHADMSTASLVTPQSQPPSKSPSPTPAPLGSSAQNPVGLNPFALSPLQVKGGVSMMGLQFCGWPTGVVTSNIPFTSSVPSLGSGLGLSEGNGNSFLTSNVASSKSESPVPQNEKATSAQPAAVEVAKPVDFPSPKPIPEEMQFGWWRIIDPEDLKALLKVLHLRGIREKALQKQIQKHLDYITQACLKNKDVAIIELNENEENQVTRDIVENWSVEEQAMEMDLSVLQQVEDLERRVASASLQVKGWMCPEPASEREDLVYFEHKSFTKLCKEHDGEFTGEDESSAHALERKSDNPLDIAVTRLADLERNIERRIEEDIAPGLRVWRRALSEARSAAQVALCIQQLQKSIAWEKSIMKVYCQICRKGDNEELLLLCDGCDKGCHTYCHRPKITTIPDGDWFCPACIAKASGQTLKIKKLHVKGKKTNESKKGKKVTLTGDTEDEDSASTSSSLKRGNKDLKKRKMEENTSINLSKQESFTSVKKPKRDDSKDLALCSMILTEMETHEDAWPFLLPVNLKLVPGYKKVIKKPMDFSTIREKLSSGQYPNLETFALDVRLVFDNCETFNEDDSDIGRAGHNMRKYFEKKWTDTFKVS
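AlphaScreen luminescence quantifies BAZ2B engagement of H3K14Ac peptide; the protein and biotinylated peptide are both at 50 nM final, buffer PBS pH 7.4 with 0.01% Tween-20, all steps at room temperature.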
JMJD2A Tudor: blocks the human JMJD2A Tudor domain | O75164 | AlphaScreen JMJD2A-Tudor / H3K4me3 peptide binding | Potency, µM (titrated, usually from 114 µM), without a hit: at the top dose activity change, negative = inhibition, most hits filed as inhibitors | actives 4.4% (n = 390,000) | AID 504339; note: % is set by controls: 0 for no effect and ±100 for the full control effect; nearly all actives have a fitted effect of over 50% in size
G9a block: blocks human histone lysine methyltransferase G9a; Q96KQ7; G9a H3K9 monomethylation, AlphaScreen, 2 h; Potency, µM (top dose mostly 102 µM), for inactives: top-dose activity, negative = inhibition, most hits filed as inhibitors; actives 8.8% (n = 350,000); AID 504332; note: % is set by controls: 0 for no effect and ±100 for the full control effect; nearly all actives have a fitted effect of over 75% in size
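Using a bead-based AlphaScreen, monomethylated H3K9 product from 2 h room-temperature reactions (G9a 20 nM, peptide 500 nM, SAM 20 uM) was detected with 0.5 ug/mL rabbit anti-H3K9me1 antibody.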
Sfp inh: inhibitors of Bacillus subtilis Sfp phosphopantetheinyl transferase; Biochemical Sfp PPTase activity, qHTS; Potency, µM, inactives show largest response in the series, negative = inhibition, actives largely listed as inhibitors; actives 3.5% (n = 310,000); AID 1490;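 note: the enzyme is Sfp with the accession as filed and its product quenches rhodamine fluorescence; 0% = enzyme reaction without inhibitor and -100% = no enzyme wells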
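Reaction rates are the 30-min fluorescence difference (ex 525, em 598 nm) in wells containing 15 nM Sfp, 5 uM rhodamine-CoA and 12.5 uM BHQ-2-YbbR at pH 7.6 with 10 mM MgCl2.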
HP1b binding inh: inhibitors of HP1-beta chromodomain binding to methylated histone tails. Potency, µM (top dose mostly 114 µM), inactives show at the highest dose activity change, negative = inhibition, most hits filed as inhibitors. actives 0.56% (n = 390,000). AlphaScreen HP1-beta / biotin-H3K9me3 peptide binding; note: nearly all actives have a fitted effect of over 70% in size
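HP1-beta protein (50 nM final) preincubated 30 min at room temperature with biotinylated H3(1-18)K9me3 peptide (50 nM) in PBS pH 7.4, 0.01% Tween-20, then compound added for 30 min. AlphaScreen streptavidin donor/nickel chelate acceptor beads (10 ug/mL final), 30 min dark, luminescence read.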
Numbers without * were called inactive; ? = inconclusive; / = no result shown; ! = repeats disagree; [ ] = dose if it differs, or a comment. An excerpt weighted towards active compounds, which were near 12% of everything screened. Calls come from the whole dose curve; as a rule, active = well fitted curve in the direction sought with a large enough effect; inconclusive = small, poorly fitted or top-dose-only effect, or another doubt; inactive = no such curve, though single readings can be large; an effect the other way counts as inactive or inconclusive. Potency is the fitted concentration of half-maximal effect.

SMILES | TDP1 block | BAZ2B block | JMJD2A Tudor | G9a block | Sfp inh | HP1b binding inh
CCc1c(C(=O)NCCc2ccc(N3CCCCC3)cc2)[nH]c2ccc(Cl)cc12 | / | / | / | 28µM* | / | /
O=C(CC(C(=O)O)c1ccc(Cl)cc1)c1ccccc1 (stereo unspecified) | 3% | -3% | -10% | -33% | 1% | 32%
COc1ccccc1CNC(=O)N/C=C/c1ccc(Cl)cc1 | 0% | -13% | -35% | 32µM* | 15% | -15%
CN(C)c1cccc(S(=O)(=O)N2CCN(S(=O)(=O)c3ccc4c(c3)OCCO4)CC2)c1 | -3% | / | -23% | / | / | /
Cc1c(Cc2ccccc2)sc(/N=C/c2ccc3ccccc3c2)c1C(N)=O | 0% | 8% | ? | 20µM* | -25% | 8%
COC(=O)CSc1ccnc2cc(Cl)ccc12 | / | 31% | 0% | 5% | 12% | 11%
CCN(CCNC(=O)C1CCN(Cc2nc(-c3ccc(Cl)cc3)oc2C)CC1)c1ccccc1 | 10% | 14µM* | 50µM* | ? | ? | ?
COc1ccc(-n2c(=O)c(-c3cccs3)nc3cnc(N4CCN(C)CC4)nc32)cc1 | / | / | / | 1%[0.501 µM] | -16% | /
CCOC(=O)c1cc(-c2ccc(/C=C3/C(=O)N(c4ccc(C(=O)O)cc4)N=C3C)o2)ccc1Cl | / | 18µM* | 14µM* | 7.1µM* | -4% | ?
O=C(NCC(c1ccco1)N1CCc2ccccc21)c1ccccc1 (stereo unspecified) | 4%[0.505 µM] | ? | ? | 50µM* | / | -18%
O=C(Nc1cccs1)N1CCN(c2ncccn2)CC1 | / | -6% | -10% | 40µM* | -23% | 27%
CCN(C(=S)NC(=O)CCc1ccccc1)c1ccccc1 | 5% | -5% | ? | 8.9µM* | -25% | -3%
COCCNC(=O)c1cn(C(C)c2ccccc2F)nn1 (stereo unspecified) | / | -2% | -11% | -2%[12.7 µM] | 23% | 22%
COc1cccc(CNC(=O)c2cc(=O)[nH]c3ccc(S(=O)(=O)N4CCOCC4)cc23)c1 | -9% | ? | -15% | 25%[12.7 µM] | / | 18%
C=CCSc1n[nH]c(-c2ccc(OCCC)cc2)n1 | 7% | 8% | -2% | 5%[12.7 µM] | -7% | 58%
C=CCn1c(SCC(=O)NC(=O)Cc2ccccc2)nnc1-c1ccccc1F | 0% | / | -21% | / | / | 6%[57 µM]
COC(=O)c1ccc(-n2c(C)cc(C(=O)CSc3cccc[n+]3[O-])c2C)cc1 | 8% | -26% | -24% | 50µM* | 11% | 17%
COc1ccc(Nc2c3c(nc4ccc(NC(=O)c5ccc(F)cc5)cc24)CCCC3)cc1OC | 9% | 32µM* | 56µM* | ? | / | ?
COc1cc2c(c(O)c1OC)-c1c(cc(OC)c(OC)c1O)[C@@H](OC(=O)c1ccccc1)[C@@](C)(O)[C@@H](C)[C@@H]2OC(C)=O | 1% | 50µM* | / | 14%[59 µM] | 8% | /
O=C(O)C1(C(=O)O)CCCC1 | / | / | -27% | / | / | 6%[57 µM]
S=c1[nH]nc(Cc2ccccc2)n1-c1ccccc1 | -1% | 3% | 4µM* | 8.9µM* | -8% | 23%
Cc1cc(NC(=O)Cn2c(=O)n(Cc3ccccc3)c(=O)c3ccccc32)no1 | 1% | 5% | -23% | 8%[2.33 µM] | 25µM* | 14%
Cc1cc(SCC(=O)NC(=O)c2cccn2C)nc2ccccc12 | 8% | ? | ? | 50µM* | -21% | 2%
COc1ccc(NS(=O)(=O)c2ccc(C(=O)OC(C)C(=O)N3CCOCC3)cc2)cc1 (stereo unspecified) | 4% | -2% | -10% | ? | 8% | 37%
COc1ccc(C(=O)N2CCc3ccccc32)cc1 | -1%[56.1 µM] | 0% | -11% | -5%[59 µM] | 7% | 31%
COc1ccccc1C(=O)Nc1ccccc1SCc1cc(=O)c2ccccc2[nH]1 | 5% | 3% | -3% | -21%[59 µM] | / | 33%[57 µM]
O=C(NC1CCCC1)c1cc2nc(-c3ccco3)cc(C(F)(F)F)n2n1 | 7% | 4% | 14% | 25% | 2% | 44%

Screening results as filed in PubChem BioAssay.
